Data from PubChem BioAssay AID1259251 (The Scripps Research Institute Molecular Screening Center, 2017).
About 580 (1.9%) of roughly 30,000 compounds were called active. No stated cut-off is given here; in the data, active means inhibition above about 43%; inactive means the rest. The list comes from a sample in which actives are over-represented; it also holds similar structures and randomly drawn compounds.

The molecules below were run against Serine/threonine-protein kinase ULK1 (Homo sapiens) (UniProt O75385) (assay: ULK1 kinase inhibitors, primary screen, biochemical, AlphaScreen (AID 1259251;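 further: 0% = median of compound wells and 100% = no enzyme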)). Settings: AlphaScreen Atg13 phosphorylation by ULK1, luminescence; at 5.96 µM; active compounds read high.
Serine/threonine-protein kinase ULK1 (Homo sapiens), sequence (O75385 whole entry, looked up): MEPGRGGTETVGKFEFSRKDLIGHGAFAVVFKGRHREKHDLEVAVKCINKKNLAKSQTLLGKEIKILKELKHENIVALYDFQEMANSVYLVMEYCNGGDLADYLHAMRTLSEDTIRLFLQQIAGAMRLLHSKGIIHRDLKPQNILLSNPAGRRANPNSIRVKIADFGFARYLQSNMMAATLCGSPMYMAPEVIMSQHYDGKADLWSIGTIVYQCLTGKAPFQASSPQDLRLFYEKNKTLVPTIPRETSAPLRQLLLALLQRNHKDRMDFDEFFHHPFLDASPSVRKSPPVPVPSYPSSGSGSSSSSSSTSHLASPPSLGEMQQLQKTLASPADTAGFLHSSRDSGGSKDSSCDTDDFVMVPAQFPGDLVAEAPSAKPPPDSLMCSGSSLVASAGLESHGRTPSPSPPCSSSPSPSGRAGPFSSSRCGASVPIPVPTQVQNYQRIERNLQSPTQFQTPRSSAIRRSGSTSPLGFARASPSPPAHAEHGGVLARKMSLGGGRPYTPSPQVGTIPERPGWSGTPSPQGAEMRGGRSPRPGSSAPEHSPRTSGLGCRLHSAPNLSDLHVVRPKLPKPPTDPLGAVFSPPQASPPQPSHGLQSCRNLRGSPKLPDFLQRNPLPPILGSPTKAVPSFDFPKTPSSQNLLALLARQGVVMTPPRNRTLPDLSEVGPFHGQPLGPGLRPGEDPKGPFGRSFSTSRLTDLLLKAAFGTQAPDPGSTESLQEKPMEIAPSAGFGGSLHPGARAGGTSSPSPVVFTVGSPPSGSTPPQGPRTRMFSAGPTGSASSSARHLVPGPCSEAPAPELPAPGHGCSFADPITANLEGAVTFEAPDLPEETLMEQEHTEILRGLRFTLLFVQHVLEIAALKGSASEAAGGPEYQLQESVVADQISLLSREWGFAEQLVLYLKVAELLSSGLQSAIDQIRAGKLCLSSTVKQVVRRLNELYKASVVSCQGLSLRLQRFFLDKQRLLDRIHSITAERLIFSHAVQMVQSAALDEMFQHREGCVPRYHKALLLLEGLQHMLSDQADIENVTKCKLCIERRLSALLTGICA

SMILES | inhibition
CNC(=O)c1ccccc1Nc1cc(NC(=O)C2(c3ccccc3)CC2)ncc1C(F)(F)F | -23.5% (inactive)
CCCNc1nc(-c2cccc(C(C)=O)c2)nc2c1ncn2-c1ccccc1 | -6.8% (inactive)
c1cc2c(cc1CNc1nc(Nc3ccc(N4CCOCC4)cc3)c3ncn(C4CCCCC4)c3n1)OCO2 | 56.2% (active)
Cc1nn(C)c(C)c1-c1nc2ccc(C(=O)NCCO)cc2s1 | 1.9% (inactive)
c1ccc(Nc2nccc(Nc3ccc(N4CCOCC4)cc3)n2)cc1 | 4.53% (inactive)
COc1cccc(CN(CCN(C)C)C(=O)c2c3ccc(-c4cn[nH]c4)cc3nn2CC2CC2)c1 | -4.47% (inactive)
O=C(NCc1nc2ccccc2[nH]1)c1cccc(-c2cccs2)c1 | 1.37% (inactive)
O=C(NC1CC1)c1cccc(Nc2cccnc2)n1 | -1.02% (inactive)
Cc1cnc(-c2c(C)noc2C)nc1Nc1ccc(N2CCOCC2)cc1 | -1.73% (inactive)
O=C(Nc1ccc(N2CCOCC2)cc1)c1ccc2nc(Nc3ccncc3)sc2c1 | 52.9% (active)
FC(F)(F)c1ccc(Cn2cnc3c(Nc4ccccc4)nc(N4CCN(c5ccccn5)CC4)nc32)cc1 | -7.96% (inactive)
O=C(NC1CCN(Cc2ccccc2)CC1)c1ccc(-c2ccccc2)s1 | -15.1% (inactive)
Nc1nc(NCc2ccccc2)cc(NCc2cccnc2)n1 | -4.44% (inactive)
Fc1cnc(Nc2ccc(Cn3ccnc3)cc2)nc1-c1cccc(N2CCOCC2)c1 | 45.9% (active)
COC(=O)c1ccc(Cn2c(-c3nnc(CC(C)C)o3)cc3ccccc32)o1 | -10% (inactive)
OCC1CCCN1c1nc(NC2CCN(Cc3ccccc3)CC2)c2ncn(Cc3ccc(C(F)(F)F)cc3)c2n1 (stereo not given) | -14.8% (inactive)
COc1cc(CNC(=O)c2cnc3cc(-c4cn[nH]c4)ccn23)cc(OC)c1 | -6.5% (inactive)
O=C(NCc1cccc(Cl)c1)Nc1ccc(-c2cn[nH]c2)cc1 | 16% (inactive)
COc1cc2nc(Nc3ccc(-n4ccnc4)cc3)nc(Nc3cc(OC)c(OC)c(OC)c3)c2cc1OC | -15.5% (inactive)
Cc1nc(C)n(-c2ccc(Nc3cc(-n4ccnn4)ccn3)cc2)n1 | -1.71% (inactive)
O=C(Nc1nc2c(s1)CN(Cc1ccccc1)CC2)c1cc(Cl)ccc1Cl | -4.96% (inactive)
CN(C)c1cccc(Nc2nc(NCCO)c3[nH]cnc3n2)c1 | 15.6% (inactive)

SMILES | inhibition
COc1cc(C(=O)N2CCOCC2)ccc1Nc1cc(NCc2cccc(S(C)(=O)=O)c2)c(C(F)(F)F)cn1 | -14.6% (inactive)
O=C(Nc1ccc(-c2cn[nH]c2)cc1)C1CCc2ccccc2O1 (stereo not given) | 12.4% (inactive)
Cc1cnc(-c2c(C)nn(C)c2C)nc1NCCN1CCOCC1 | 3.9% (inactive)
O=C(NCc1nc2ccccc2[nH]1)c1cccc(Nc2ncccn2)n1 | 10.3% (inactive)
O=C(Nc1ccc2[nH]ncc2c1)C1CCN(C(=O)[C@@H](O)c2ccccc2Cl)CC1 | 2.37% (inactive)
COc1cccc(CN(CCN(C)C)C(=O)c2cn3cc(-c4ccnc(N)n4)ccc3n2)c1 | 0.96% (inactive)
COc1cc(Nc2cc(-c3nocc3-c3cnn(C)c3)ccn2)ccc1N1CCOCC1 | -3.85% (inactive)
CC(C)(C)NC(=O)N1CCCN(c2ccc(S(C)(=O)=O)cc2)CC1 | 6.31% (inactive)
CNC(=O)c1ccccc1Nc1nc(Nc2ccc(N3CCOCC3)cc2OC)ncc1Cl | 77.3% (active)
CC(C)c1nc2ccc(-c3cn[nH]c3)cc2c(=O)[nH]1 | 69% (active)
CC(C)n1c(N2CCOCC2)nc2c(NCc3ccccc3)ncnc21 | -2.96% (inactive)
CCN(CC)CCNC(=O)c1cc(S(C)(=O)=O)ccc1OC | 13% (inactive)
O=C1CCCN1CCCNc1nc(Nc2ccc3ncccc3c2)nc2nc[nH]c12 | 67.6% (active)
CCCNc1nc(NCc2cccnc2)nc2c1ncn2Cc1ccc(C(F)(F)F)cc1 | -9.26% (inactive)
Cc1cc(NCc2cccc(C(F)(F)F)c2)nc(NC2CCC(O)CC2)n1 (stereo not given) | -8.27% (inactive)
COc1cccc(CN(CC2CC2)C(=O)Nc2ccc(-c3cn[nH]c3)cc2OC)c1 | -27.8% (inactive)
CC[C@H]1OC(=O)[C@H](C)C(=O)[C@H](C)[C@@H](O[C@@H]2O[C@H](C)C[C@H](N(C)C)[C@H]2O)[C@](C)(OC)C[C@@H](C)C(=O)[C@H](C)[C@@H]2N(CCCCn3cnc(-c4cccnc4)c3)C(=O)OC21C (stereo not given in full) | -2.96% (inactive)
COc1ccc(-c2nc3ncnc(NCCN4CCOCC4)c3[nH]2)cc1 | 0.53% (inactive)
CC(C)n1cnc2c(NCc3cccnc3)nc(Nc3ccc(N4CCOCC4)cc3)nc21 | 1.97% (inactive)
O=C(NCCc1ccc(O)cc1)c1csc(Nc2cnccn2)n1 | 12.4% (inactive)
OCC1CCCN1c1nc2ncnc(NC3CC3)c2[nH]1 (stereo not given) | 1.11% (inactive)
CC(C)N(CCNC(=O)c1ccnc(Nc2ccc(C(F)(F)F)cc2)c1)C(C)C | -25.3% (inactive)

SMILES | inhibition
O=C(c1ccc(Nc2nccc(-c3ccc4c(=O)[nH]c(C5CC5)nc4c3)n2)cc1)N1CCCC1 | 62.9% (active)
COc1cc2nc(-c3csc4ccccc34)nc(Nc3ccc(Oc4ccccc4)cc3)c2cc1OC | -36.4% (inactive)
O=C1NC(=S)NC(=O)C1=Cc1ccc(-c2ccc([N+](=O)[O-])c(Cl)c2)o1 | 24.2% (inactive)
Cc1cnc(Nc2ccc(N3CCOCC3)cc2)nc1Nc1ccccc1-c1ncn[nH]1 | 70.3% (active)
Cc1c[nH]c2ncnc(-c3ccc4c(C(=O)Nc5cccc(C(=O)NC(C)C)c5)n(CC5CC5)nc4c3)c12 | 50.2% (active)
CN(C)c1cc(F)cc(-c2ccnc(Nc3ccc(-n4cnc(N5CCOCC5)n4)cc3)n2)c1 | -12.3% (inactive)
Cc1ccc(CNC(=O)c2cn(C)c3c(=O)n(-c4ccccc4)c(=O)[nH]c23)cc1 | 1.67% (inactive)
Cc1cnnn1-c1ccc(Nc2nccc(-c3cc(C#N)cc(N4CCOCC4)c3)n2)cc1 | 14.1% (inactive)
CC(C)n1cnc2c(Nc3ccc(N4CCOCC4)cc3)nc(Nc3ccncc3)nc21 | 55.3% (active)
O=C(NCCCN1CCCC1=O)c1cccc(Cl)n1 | 10.3% (inactive)
COc1cc2nc(Nc3nccc4ccccc34)nc(NCc3cccc(C(F)(F)F)c3)c2cc1OC | -3.82% (inactive)
Cn1cc(-c2ccc3cnc(Nc4ccc(-n5cnc(N6CCOCC6)n5)cc4)nc3c2-c2cnn(C)c2)cn1 | 51.5% (active)
Cn1cc(-c2cc(Nc3ccc(N4CCOCC4)cn3)ncc2Cl)cn1 | 53.2% (active)
CC(=O)Nc1ccc2cnn(-c3cccc(C(=O)NCCN4CCOCC4)c3)c2c1 | -2.64% (inactive)
COC(c1ccccc1)(c1ccccc1)C(Oc1nc(C)cc(C)n1)C(=O)O (stereo not given) | 5.25% (inactive)
CNC(=O)c1ccccc1Nc1cc(Nc2ccc(C(=O)N(C)C)cc2)ncc1C(F)(F)F | 86.4% (active)
CC(C)n1cnc2c(NC3CCN(Cc4ccccc4)CC3)nc(Nc3ccc(N4CCOCC4)cc3)nc21 | 11.3% (inactive)
c1ccc(CN2CCC(Nc3nc(Nc4ccc(N5CCOCC5)cc4)c4ncn(C5CCCCC5)c4n3)CC2)cc1 | 50.8% (active)
N#Cc1cccc(-c2ccnc(Nc3ccc(N4CCOCC4)cc3)n2)c1 | 7.92% (inactive)
c1ccc(CN2CCC(Nc3ccnc(NC4CCN(Cc5ccccc5)CC4)n3)CC2)cc1 | -6.32% (inactive)
Cn1c(Nc2nc(NC3CC3)c3ncn(C4CCCCC4)c3n2)nc2ccccc21 | 36.9% (inactive)
CNC(=O)c1ccccc1Nc1cc(Nc2ccc(N3CCOCC3)cc2OC)ncc1F | 16.4% (inactive)

SMILES | inhibition
c1ccc(N2CCN(c3nc(NCCN4CCOCC4)c4ncn(C5CCCCC5)c4n3)CC2)nc1 | -0.56% (inactive)
O=C1CCCN1CCCNc1nc(-c2ccccc2)nc2nc[nH]c12 | 9.26% (inactive)
Cc1ncccc1-c1ncn(-c2ccc(Nc3nccc(-c4cc(F)cc(N5CCOCC5)c4)n3)cc2)n1 | 5.38% (inactive)
Cn1c(Nc2nc3ccc(C(=O)NCCO)cc3s2)nc2ccccc21 | 20.6% (inactive)
COc1ccc(C(N)c2nc3ccc(-c4cn[nH]c4)cc3c(=O)[nH]2)cc1 (stereo not given) | 16% (inactive)
CC(=O)Nc1ccc(Nc2cc(Nc3ccccn3)nc(N)n2)cc1 | -21.9% (inactive)
O=C(NC1CCN(Cc2ccccc2)CC1)c1cccc(-c2cccs2)n1 | -5.23% (inactive)
Cc1ccc(C)c(NS(=O)(=O)c2ccc3c(c2)OCCCO3)c1 | 0.58% (inactive)
Cc1ccc(-c2ncn(-c3ccc(Nc4ncc(F)c(-c5cccc(N6CCOCC6)c5)n4)cc3)n2)cn1 | -16.4% (inactive)
COc1ccc(-n2cc(-c3ccccc3[N+](=O)[O-])cn2)cc1 | -17.3% (inactive)
O=C(NCCCN1CCCC1=O)C1CCN(c2ccc(Nc3ccc4ncccc4c3)nn2)CC1 | 7.45% (inactive)
Oc1ccc(CCNc2nc(Nc3ccncn3)nc3c2ncn3C2CCCCC2)cc1 | 14.6% (inactive)
Cn1nccc1Nc1cc(Nc2ccc(N3CCOCC3)cc2)ncn1 | 17.2% (inactive)
CC(=O)NNC(=O)C(C)Oc1ccc(Cl)cc1Cl (stereo not given) | 3.12% (inactive)
COc1nc(Nc2ccccc2)nc(-c2ccc(C(=O)NC3CC3)cc2)n1 | 22.8% (inactive)
O=C(NCc1nc2ccccc2[nH]1)c1csc(Nc2cnccn2)n1 | 46.6% (active)
CN1CCc2nc(NC(=O)c3ccc(Cl)cc3Cl)sc2C1 | -7.21% (inactive)
O=C(NCc1ccccc1)c1csc(Nc2ccc(N3CCOCC3)cc2)n1 | 25.3% (inactive)
C/C(CC(=O)NC1CCCC1)=N\NC(=O)COc1cccc(C)c1 | -34.7% (inactive)
